PI5P4Ka inh – PI5P4K alpha (human) kinase inhibition; P48426; PI5P4Kalpha enzyme, ADP-Glo luminescence, 60 min; stronger effect = lower value; max response, %; 330,000 compounds, 1.2% hits; active = max response of -50% or lower; inconclusive = between -30% and -50%; inactive = -30% or higher; note: value at the top dose of about 77 µM; % is set by controls: 0 for no effect and ±100 for the full control effect
Target sequence (P48426 whole entry, looked up): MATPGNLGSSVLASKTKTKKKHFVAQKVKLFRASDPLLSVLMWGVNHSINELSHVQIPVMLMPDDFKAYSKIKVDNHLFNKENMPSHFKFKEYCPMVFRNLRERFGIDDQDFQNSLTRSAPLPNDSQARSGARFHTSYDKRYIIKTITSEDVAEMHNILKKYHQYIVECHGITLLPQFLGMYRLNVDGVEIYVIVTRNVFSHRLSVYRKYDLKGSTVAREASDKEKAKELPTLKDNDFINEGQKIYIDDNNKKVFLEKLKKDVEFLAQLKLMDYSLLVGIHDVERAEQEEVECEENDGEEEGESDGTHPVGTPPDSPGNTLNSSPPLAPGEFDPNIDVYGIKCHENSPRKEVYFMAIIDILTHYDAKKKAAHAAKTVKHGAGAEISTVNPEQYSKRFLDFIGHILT
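Quantitative HTS of the MLSMR library against PI5P4Kalpha with substrate. ATP added last at 5 microM final; room temperature, 60 minutes. Remaining ATP depleted, ADP converted and read as luminescence.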
BAZ2B inh – BAZ2B (human) inhibition; AlphaScreen BAZ2B-H3K14Ac peptide displacement; Q9UIF8; AID 504333; 360,000 compounds, 4.4% hits; Potency, µM (top dose mostly 114 µM), for inactives: top-dose activity change, negative = inhibition, actives largely listed as inhibitors; note: potency is the fitted concentration of half-maximal effect; % is set by controls: 0 for no effect and ±100 for the full control effect; nearly all actives have a fitted effect of over 60% in size
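Compounds, titrated to a top concentration of 110 uM, were incubated 30 min at room temperature with preformed BAZ2B/acetyl-K14 H3 peptide complex (50 nM each). Proximity signal was measured by AlphaScreen after 20 min with beads.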
KAT2A inh – GCN5L2 (KAT2A) acetyltransferase inhibition | AID 504327 | 390,000 compounds, 0.21% hits | Potency, µM (doses to about 58.9 µM), for inactives: top-dose activity change, negative = inhibition, actives largely listed as inhibitors | GCN5L2 HAT assay, ThioGlo1 CoA-SH fluorescence | Q92830; note: potency is the fitted concentration of half-maximal effect; % is set by controls: 0 for no effect and ±100 for the full control effect
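GCN5L2 (20nM final) in 50mM HEPES, 0.1mM EDTA pH 7.5, 0.01% Tween-20 was preincubated 15 min at room temperature with compound, then given ThioGlo1 (50uM), H3(1-25) peptide (75uM) and acetyl-CoA (70uM); CoA-thiol fluorescence (Ex340/Em540) was read at 0 and 20 min.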
HP1b chromo inh – blocks HP1-beta chromodomain binding to methylated histone tails; P83916; AlphaScreen HP1-beta / biotin-H3K9me3 peptide binding; Potency, µM (highest dose often 114 µM), for the others: top-dose activity change, negative = inhibition, hits mostly inhibitors; 390,000 compounds, 0.56% hits; note: potency is the fitted concentration of half-maximal effect; nearly all actives have a fitted effect of over 70% in size
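HP1-beta protein (50 nM final) preincubated 30 min at room temperature with biotinylated H3(1-18)K9me3 peptide (50 nM) in PBS pH 7.4, 0.01% Tween-20, then compound added for 30 min. AlphaScreen streptavidin donor/nickel chelate acceptor beads (10 ug/mL final), 30 min dark, luminescence read.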
PLK1 PBD block – PLK1 (human) polo-box domain binding inhibition; P53350; Plk1 PBD binding of FITC phosphopeptide, fluorescence polarization; Potency, µM, without a hit: max response, negative = inhibition, most hits filed as inhibitors; 360,000 compounds, 2.8% hits; note: potency is the fitted concentration of half-maximal effect; series mostly up to about 57 µM; % is set by controls: 0 for no effect and ±100 for the full control effect; nearly all actives have a fitted effect of over 65% in size
JMJD2A Tudor inh – JMJD2A Tudor domain (human) inhibition. O75164. AlphaScreen JMJD2A-Tudor / H3K4me3 peptide binding. Potency, µM (doses to about 114 µM), for the others: at the top dose activity change, negative = inhibition, usual class: inhibitors. 390,000 compounds, 4.4% hits. AID 504339; note: potency is the fitted concentration of half-maximal effect; % is set by controls: 0 for no effect and ±100 for the full control effect; nearly all actives have a fitted effect of over 50% in size
JMJD2E inh – JMJD2E (human) demethylase inhibition, confirmation; Recombinant JMJD2E, FDH-coupled NADH fluorescence (FDH is formaldehyde dehydrogenase); AID 2677; 140 compounds, 93% hits; Potency, µM (highest dose often 56.8 µM), inactives show at the highest dose activity change, negative = inhibition, actives largely listed as inhibitors; shares compounds with JMJD2A Tudor inh
FDH inh – counter-screen for JMJD2E inhibitors: Pseudomonas putida formaldehyde dehydrogenase | shares compounds with JMJD2A Tudor inh | FDH enzyme assay, NADH fluorescence kinetic | Potency, µM (top dose mostly 56.7 µM), for the others: at the highest dose activity, negative = inhibition, most hits filed as inhibitors | 140 compounds, 10% hits | AID 2680
G9a inh – confirmation of human histone methyltransferase G9a inhibitors | G9a H3K9 monomethylation, AlphaScreen, 2 h | AID 588344 | 370 compounds, 89% hits | shares compounds with JMJD2A Tudor inh | Potency, µM, hits mostly inhibitors; note: potency is the fitted concentration of half-maximal effect; nearly all actives have a fitted effect of over 65% in size
Target sequence (Q96KQ7 913-1193 limits assumed): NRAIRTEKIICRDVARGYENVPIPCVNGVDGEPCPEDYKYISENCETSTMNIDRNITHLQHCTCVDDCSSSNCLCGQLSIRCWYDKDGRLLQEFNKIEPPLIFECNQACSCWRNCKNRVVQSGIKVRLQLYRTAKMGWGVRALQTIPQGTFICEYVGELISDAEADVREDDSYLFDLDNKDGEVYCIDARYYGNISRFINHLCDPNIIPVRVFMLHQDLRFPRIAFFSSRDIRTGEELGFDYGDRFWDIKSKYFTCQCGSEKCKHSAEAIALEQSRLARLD
RGS4 confirm – inhibits human RGS4, hit validation | RGS4 GAP activity, Transcreener GDP fluorescence polarization | shares compounds with JMJD2A Tudor inh | 25 compounds, 80% hits | Potency, µM, hits mostly inhibitors
An asterisk follows results filed as active; ? = inconclusive; / = no result given; [ ] = dose if it differs, or a comment. An excerpt weighted towards active compounds, which were near 7% of everything screened. Unless noted, calls come from the whole dose curve; as a rule, active = well fitted curve in the direction sought with a large enough effect; inconclusive = small, poorly fitted or top-dose-only effect, or another doubt; inactive = no such curve, though single readings can be large; an effect the other way counts as inactive or inconclusive.

SMILES	PI5P4Ka inh	BAZ2B inh	KAT2A inh	HP1b chromo inh	PLK1 PBD block	JMJD2A Tudor inh	G9a inh	others
COc1ccc(OC)c(CN2CCN(C(=O)c3cccc4ccccc34)CC2)c1	/	40µM*	-12%	22µM*	5%	10µM*	22*
CC(=O)c1ccc(S(=O)(=O)N(C)CCCC(=O)N(C)Cc2c(F)cccc2Cl)cc1	4	-12%	-5%	32%	4%	-7%	/
Cc1cccc(OCc2nnc(SCC(=O)Nc3cccc(C(=O)N4CCOCC4)c3)o2)c1C	0	-21%	-12%	12%	2%	-9%	5*
CCN(Cc1ccncc1)Cc1c(O)ccc2cc(Br)ccc12	?	/	-2%	?	11µM*	45µM*	2.8*	RGS4 confirm=17*
CCOc1ccccc1C=C1SC(=S)N(CC)C1=O	-1	/	/	-23%[57 µM]	4%	?	/
CCOC(=O)N1CCc2c(sc(NCc3cccc(F)c3)c2C(=O)Nc2ccc(OC)cc2)C1	/	79µM*	-30%	-19%	/	10µM*	2.3*
CCOc1ccc(N2CC(C)Cn3c2nc2c3c(=O)n(CC(=O)O)c(=O)n2C)cc1 (centres undefined)	/	-21%	-5%	21%	/	-15%	/
CC(=O)c1ccc(NC(=O)CSc2ccc(-c3cccs3)nn2)cc1	/	-21%	-18%	28%	/	?	6.3*
Cc1ccc(S(=O)(=O)N2CCN(C(=O)CC(C)C)CC2)cc1	-1	1%	-2%	27%	1%	-2%	/
COc1ccc(-c2ccc(CCC(=O)O)n2NC(=O)c2cccs2)cc1	-13	-23%	-1%	-3%	-8%	-27%	/
CCN(CC)c1ccc(NC(=O)CN2CCN(CC(=O)Nc3ccc(F)cc3)CC2)cc1	2	?	-1%	?	1%	?	2.8*
COC(CNC(=O)c1cccnc1)OC	0	3%	4%	45%	-1%	-9%	/
COc1ccc(C(C(O)C(=O)c2c[nH]c3ccccc23)N2CCN(c3ccc(OC)cc3)CC2)cc1 (centres undefined)	0	61%	-11%	?	-1%	?	5.6*
Cc1nc(NC(=O)CSc2ccccc2N)sc1C	/	-39%	-2%	1%	?	-18%	18*
O=C(Nc1ccc(N2CCCC2)cc1)c1ccccc1F	/	?	-2%	-7%	-15%	?	2.8*
COC(=O)c1ccc(OC(=O)C2CC(=O)N(c3ccc(C)cc3C)C2)cc1 (centres undefined)	/	-3%	5%	24%	?	-11%	28*
CCN1c2ccccc2NC2N=C(OC)C(c3ccccc3)C21 (centres undefined)	/	45µM*	-3%	?	-14%	50µM*	11*
Cc1ccc2nc(-c3ccncc3)[nH]c2c1	-2	?	-11%	41%	8%	-6%	/
CN1CCCN([C@@H](c2ccccc2)c2ccc(Cl)cc2)CC1	/	/	10%[21.4 µM]	/	/	/	/
O=C(Nc1ccn(CCCNCC(c2ccccc2)c2ccccc2)c(=O)n1)OCc1ccccc1	-2	/	/	/	-2%	/	/
Oc1ccc(CNc2ccccc2)c2cccnc12	-55*	32µM*	-2%	?	7.5µM*	79µM*	/	JMJD2E inh=2µM*;FDH inh=-21%
COc1ccc(OC)c(N(CC(=O)NCCSc2ccccc2)S(C)(=O)=O)c1	/	6%	-6%	19%	-8%	-10%	/
O=C(CSc1n[nH]c(-c2ccncc2)n1)Nc1ccccc1Cl	-2	7%	-10%	8%	-12%	-7%	/
Cc1cc(NC(=O)C(C)SCC(=O)Nc2cc(C(F)(F)F)ccc2N2CCOCC2)no1 (centres undefined)	-1	-2%	-1%	3%	-2%	-11%	/
COc1ccc(Cl)cc1NC(=O)c1c(NCc2cccs2)sc2c1CCCC2	/	-39%	-2%	-2%	/	?	4.1*
SMILES	PI5P4Ka inh	BAZ2B inh	KAT2A inh	HP1b chromo inh	PLK1 PBD block	JMJD2A Tudor inh	G9a inh	others
CCN(CC)c1ccc(NC(=O)c2cc(Cl)ccc2OC)cc1	11	?	-3%[0.501 µM]	35µM*	-5%	45µM*	1.4*
COc1cc(C(=O)NNC(=O)CNC(=O)C2CCCCC2)ccc1OC(C)C	0	/	-1%	13%[57 µM]	-2%	-14%	/
CCN(c1ccccc1)S(=O)(=O)c1nnc(NC(=O)C(C)Oc2ccccc2)s1 (centres undefined)	/	?	2%	-36%	/	?	/
Cc1cccc(NC(c2ccc(C)s2)c2ccc3ccc(C)nc3c2O)n1 (centres undefined)	?	8%	-3%	-2%	?	-4%	0.4*
O=c1oc(-c2ccc(O)c(O)c2)cc2cccc(O)c12	-23	/	-6%	-21%	-5%	?	/
[O-][n+]1c2ccccc2c2n1CCN=C2c1ccc(Cl)cc1	2	-4%	-2%	41%	2%	-13%	/
CCOC(=O)c1c(NC(=O)COc2cc(C)ccc2C(C)C)sc2c1CCCC2	/	-2%	-14%	28%	/	-12%	/
Cc1ccc(N(Cc2cc(=O)[nH]c3ccccc23)C(=O)c2ccco2)cc1	2	?	-26%	13%	-14%	29%	22*
C=CCOc1c(Cl)cc(CNc2ccc(N(C)C)cc2)cc1OC	/	25µM*	-10%	16µM*	-9%	18µM*	5.6*
Cc1cc(N2C(=O)C(O)=C(C(=O)c3ccco3)C2c2ccc(O)cc2)no1 (centres undefined)	-11	6%	15%	19%	-11%	?	/
CCOC(=O)N1CCc2c(sc(NCc3cccc(F)c3)c2C(=O)Nc2ccc(OC)cc2OC)C1	/	?	-9%	?	/	?	2.5*
